# Data published in PubChem BioAssay (EPA / NIEHS).
# Inconclusive results are not listed. The source made the active and inactive calls. Rule for the calls: active = hit-call score of the fitted dose curve at least 0.9, where 1 is the maximum; inconclusive = response in the unintended direction; inactive = score below 0.9.
# Experiments:
# [1] = target: rat Corticotropin Releasing Factor Receptor (CRF), Crhr1 (gene 58959) (UniProt P35353); assay: NVS_GPCR_rCRF: NovaScreen (NVS) G Protein-Coupled Receptor Assay for rat Corticotropin Releasing Factor Receptor (CRF) (AID 2283300)
# Procedure, shortened: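 Single-concentration (25 uM, duplicate) radioligand binding on rat cortical membrane preparations, counted by scintillation after 2 h. Activity scored as signal loss relative to DMSO negative control.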
# [2] = target: rat Neurotensin Receptor (NTS), Ntsr1 (gene 366274) (UniProt P20789); assay: NVS_GPCR_rNTS: NovaScreen (NVS) G Protein-Coupled Receptor Assay for rat Neurotensin Receptor (NTS) (AID 2283308)
# Procedure, shortened: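 Single-point duplicates at 25 uM, then concentration series to 50 uM max for hits, measured radioligand displacement on rat forebrain membrane preparations. Bound label counted by filtration scintillation at 1 h; signal loss relative to DMSO fitted.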
# [3] = target: Norway rat Vesicular Monoamine Transporter (VMAT2), neurotransmitter transporter, Slc18a2 (gene 25549) (UniProt Q01827); assay: NVS_TR_rVMAT2: NovaScreen (NVS) Transporter Assay for Norway rat Vesicular Monoamine Transporter (VMAT2), neurotransmitter transporter (AID 2283376);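 note: actives lower the bound radioligand signal below the DMSO level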
# Procedure, shortened: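 Using rat forebrain membranes, specific radioligand binding to VMAT2 was measured by filtration and scintillation counting after 1 hour. Chemicals screened at 25 uM in duplicate, actives retested in concentration series, DMSO baseline.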
# [4] = target: PPP2CA (gene 5515) (UniProt P67775); assay: NVS_ENZ_hPPP2CA: NovaScreen (NVS) Enzymatic Assay for human Protein Phosphatase 2 Aatalytic subunit Alpha (PPP2CA) (AID 2283199)
# Procedure, shortened: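 Cell-free phosphatase activity: fluorescent substrate turnover by recombinant human enzyme, resolved by mobility shift at 1.33 h. Compounds passing the 25 uM duplicate primary screen were rerun in singleton series with a 50 uM top concentration.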
# [5] = target: human Protein Tyrosine Phosphatase Receptor Type C (PTPRC), PTPRC (gene 5788) (UniProt P08575); assay: NVS_ENZ_hPTPRC: NovaScreen (NVS) Enzymatic Assay for human Protein Tyrosine Phosphatase Receptor Type C (PTPRC) (AID 2283212)
# Procedure, shortened: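 Absorbance-based phosphatase activity of human PTPRC protein extracted from yeast was measured 1 h post-dosing. Compounds first tested at 25 uM in duplicate, then those passing threshold in singleton concentration series to 50 uM.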
# [6] = target: rat Acetylcholinesterase (AChE), Ache (gene 83817) (UniProt P37136); assay: NVS_ENZ_rAChE: NovaScreen (NVS) Enzymatic Assay for rat Acetylcholinesterase (AChE) (AID 2283233)
# Procedure, shortened: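 Compounds first screened at 25 uM in duplicate, then those passing threshold tested in concentration series up to 50 uM, against AChE from rat brain membranes. Enzyme activity read by absorbance at 0.33 h; inhibition scored versus DMSO.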
# [7] = system: rat Monoamine Oxidase, MAO-A, Central (MAOAC), gene 29253; assay: NVS_ENZ_rMAOAC: NovaScreen (NVS) Enzymatic Assay for rat Monoamine Oxidase, MAO-A, Central (MAOAC) (AID 2283243);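 note: potency refers to inhibition seen as signal drop below DMSO baseline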
# Procedure, shortened: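 Single-concentration duplicate testing at 25 uM, then concentration-response for actives, in a lysate-based radiodetection MAO-A activity assay from rat brain. Enzyme activity measured 1.5 hours post-dosing; DMSO served as negative control and baseline.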
# [8] = target: rat Monoamine Oxidase, MAO-B, Central (MAOBC), Maob (gene 25750) (UniProt P19643); assay: NVS_ENZ_rMAOBC: NovaScreen (NVS) Enzymatic Assay for rat Monoamine Oxidase, MAO-B, Central (MAOBC) (AID 2283238)
# Procedure, shortened: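 Actives from a duplicate 25 uM screen went on to singleton concentration-response with a 50 uM maximum. Enzyme source was rat brain tissue MAO-B, assayed cell-free. Radiolabelled product was counted by scintillation 1.17 h post-dose, with signal loss relative to DMSO.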
# [9] = target: Voltage-dependent N-type calcium channel subunit alpha-1B (Rattus norvegicus) (UniProt Q02294); assay: NVS_IC_rCaChN: NovaScreen (NVS) Ion Channel Assay for rat Calcium Channel, Type N (CaChN) (AID 2283317)
# [10] = target: human Phosphatase and Tensin Homolog (PTEN), PTEN (gene 5728) (UniProt P60484); assay: NVS_ENZ_hPTEN: NovaScreen (NVS) Enzymatic Assay for human Phosphatase and Tensin Homolog (PTEN) (AID 2283203)
# Procedure, shortened: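 Loss of fluorescent product signal after mobility-shift separation reports PTEN activity, recombinant human enzyme, 1 h after compound addition. Single 25 uM duplicate screen, then concentration-response on actives; DMSO baseline.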
# [11] = target: human Raf-1 Proto-Oncogene, serine/threonine Kinase (RAF1), RAF1 (gene 5894) (UniProt P04049); assay: NVS_ENZ_hRAF1: NovaScreen (NVS) Enzymatic Assay for human Raf-1 Proto-Oncogene, serine/threonine Kinase (RAF1) (AID 2283216)
# Procedure, shortened: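 Single-point screening at 25 uM (duplicate), followed by singleton concentration-response to 50 uM maximum for chemicals exceeding threshold. Enzyme activity from fluorescent substrate-product mobility-shift separation after 1 h, relative to DMSO.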
# [12] = target: human Protein Tyrosine Phosphatase Non-receptor Type 2 (PTPN2), PTPN2 (gene 5771) (UniProt P17706); assay: NVS_ENZ_hPTPN2: NovaScreen (NVS) Enzymatic Assay for human Protein Tyrosine Phosphatase Non-receptor Type 2 (PTPN2) (AID 2283207)
# Procedure, shortened: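 Activity measured as fluorescence after mobility-shift separation of substrate and product, 1 h after compound. Duplicate single-point 25 uM primary testing, concentration series for actives; inhibition scored as signal loss relative to DMSO baseline.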
# [13] = read-out: xenobiotic metabolism (CYP2C9), CYP2C9 (gene 1559); assay: CLD_CYP2C9_6hr: CellzDirect (CLD) Gene Expression Assay for xenobiotic metabolism (CYP2C9) at 6 hours (AID 2283664)
# Procedure, shortened: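 Readout is qNPA chemiluminescence of CYP2C9 mRNA, taken 6 h after dosing of cultured human liver primary cells at several concentrations. Activity is the increase over 0.2% DMSO baseline. Morphology-based cytotoxicity flagged yes/no.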
# [14] = ATG_M_32_XSP2: Attagene TRANS-FACTORIAL Multi-Species (XSP2) HepG2 Assay for M19 Transcription Factor (Internal Marker) (AID 2283826)
# Procedure, shortened: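 Read-out: fluorescent reporter mRNA fragments resolved by capillary electrophoresis after RT-PCR, gain-of-signal versus DMSO baseline. Cells were human HepG2 carrying transfected multi-reporter units, exposed 24 h. Medium contained 3 nM 6-alpha-fluorotestosterone plus 1.5 nM norgestrel.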
# [15] = target: rat Oxytocin Receptor (OXT), Oxtr (gene 25342) (UniProt P70536); assay: NVS_GPCR_rOXT: NovaScreen (NVS) G Protein-Coupled Receptor Assay for rat Oxytocin Receptor (OXT) (AID 2283330)
# Procedure, shortened: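 Binding to rat uterine membrane receptor was followed by scintillation counting of filter-trapped radioligand after 1 h. A 25 uM duplicate single-point screen preceded concentration series with a top of 50 uM. Signal loss was analysed relative to DMSO.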
# [16] = target: Bile acid receptor (Homo sapiens) (UniProt Q96RI1); assay: NVS_NR_hFXR_Agonist: NovaScreen (NVS) Nuclear Receptor Binding Assay for human Farnesoid X Receptor Agonism (FXR) (AID 2283347)
# Procedure, shortened: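 Agonist-mode FXR assay read by time-resolved FRET 1 h after compound addition, using isolated human receptor protein without cells. Duplicate 25 uM single-point primary screen, concentration series for confirmed actives; DMSO as baseline.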
# [17] = target: bovine Gamma-Aminobutyric Acid Type A Receptor BDZ, alpha 1 site (GABARa1), GABRA1 (gene 780973) (UniProt P08219); assay: NVS_LGIC_bGABARa1: NovaScreen (NVS) Ligand-Gated Ion Channel Assay for bovine Gamma-Aminobutyric Acid Type A Receptor BDZ, alpha 1 site (GABARa1) (AID 2283321)
# Procedure, shortened: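 Bovine cortex membrane preparation, benzodiazepine site on GABA-A alpha1; specific radioligand displacement read after 0.75 h by filtration and scintillation. Screen at 25 uM, then singleton titrations up to 50 uM; DMSO baseline.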
# Sequence of human Protein Tyrosine Phosphatase Non-receptor Type 2 (PTPN2), PTPN2 (gene 5771) (P17706 whole entry, looked up): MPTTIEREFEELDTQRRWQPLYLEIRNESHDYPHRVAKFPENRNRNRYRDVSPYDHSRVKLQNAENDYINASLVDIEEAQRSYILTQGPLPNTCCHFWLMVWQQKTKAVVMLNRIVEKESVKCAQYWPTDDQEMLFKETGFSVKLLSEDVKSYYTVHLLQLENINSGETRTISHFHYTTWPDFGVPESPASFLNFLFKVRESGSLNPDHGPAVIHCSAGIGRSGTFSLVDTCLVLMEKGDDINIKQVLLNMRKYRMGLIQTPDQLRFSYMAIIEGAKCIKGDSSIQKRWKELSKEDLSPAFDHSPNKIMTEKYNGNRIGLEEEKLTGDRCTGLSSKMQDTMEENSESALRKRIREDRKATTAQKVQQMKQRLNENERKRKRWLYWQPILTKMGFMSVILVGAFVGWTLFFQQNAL
# Sequence of human Raf-1 Proto-Oncogene, serine/threonine Kinase (RAF1), RAF1 (gene 5894) (P04049 whole entry, looked up): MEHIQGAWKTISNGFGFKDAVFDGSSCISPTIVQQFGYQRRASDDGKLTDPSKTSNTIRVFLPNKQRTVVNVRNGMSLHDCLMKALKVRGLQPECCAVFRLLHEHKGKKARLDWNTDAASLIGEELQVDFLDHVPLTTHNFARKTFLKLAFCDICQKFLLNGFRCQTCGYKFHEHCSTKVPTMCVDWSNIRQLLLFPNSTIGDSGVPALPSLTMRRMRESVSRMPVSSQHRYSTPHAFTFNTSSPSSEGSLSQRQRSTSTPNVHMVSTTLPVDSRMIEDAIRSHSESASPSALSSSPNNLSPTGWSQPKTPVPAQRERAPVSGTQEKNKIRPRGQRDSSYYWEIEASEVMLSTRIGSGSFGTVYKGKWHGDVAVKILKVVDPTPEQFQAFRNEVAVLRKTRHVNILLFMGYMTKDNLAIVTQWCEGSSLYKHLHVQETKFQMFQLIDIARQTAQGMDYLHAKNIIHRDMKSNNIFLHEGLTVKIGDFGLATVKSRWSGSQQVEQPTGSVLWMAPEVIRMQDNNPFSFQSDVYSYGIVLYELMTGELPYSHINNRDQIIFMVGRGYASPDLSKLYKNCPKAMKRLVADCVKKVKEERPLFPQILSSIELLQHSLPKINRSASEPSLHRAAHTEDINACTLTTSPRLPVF
# Sequence of rat Monoamine Oxidase, MAO-B, Central (MAOBC), Maob (gene 25750) (P19643 whole entry, looked up): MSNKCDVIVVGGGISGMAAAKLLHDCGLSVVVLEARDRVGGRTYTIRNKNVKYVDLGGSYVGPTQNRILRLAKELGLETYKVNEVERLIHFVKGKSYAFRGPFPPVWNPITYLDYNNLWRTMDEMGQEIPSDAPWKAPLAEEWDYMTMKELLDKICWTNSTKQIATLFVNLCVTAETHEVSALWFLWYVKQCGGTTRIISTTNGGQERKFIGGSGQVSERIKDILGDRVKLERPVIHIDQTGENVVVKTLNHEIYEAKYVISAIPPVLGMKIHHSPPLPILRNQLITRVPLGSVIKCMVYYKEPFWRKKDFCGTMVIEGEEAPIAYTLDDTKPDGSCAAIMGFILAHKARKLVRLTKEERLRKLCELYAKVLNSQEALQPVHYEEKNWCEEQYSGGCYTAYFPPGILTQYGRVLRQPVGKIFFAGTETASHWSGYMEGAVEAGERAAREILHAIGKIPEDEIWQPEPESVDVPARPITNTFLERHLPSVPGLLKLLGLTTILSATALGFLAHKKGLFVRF
# Sequence of human Phosphatase and Tensin Homolog (PTEN), PTEN (gene 5728) (P60484 whole entry, looked up): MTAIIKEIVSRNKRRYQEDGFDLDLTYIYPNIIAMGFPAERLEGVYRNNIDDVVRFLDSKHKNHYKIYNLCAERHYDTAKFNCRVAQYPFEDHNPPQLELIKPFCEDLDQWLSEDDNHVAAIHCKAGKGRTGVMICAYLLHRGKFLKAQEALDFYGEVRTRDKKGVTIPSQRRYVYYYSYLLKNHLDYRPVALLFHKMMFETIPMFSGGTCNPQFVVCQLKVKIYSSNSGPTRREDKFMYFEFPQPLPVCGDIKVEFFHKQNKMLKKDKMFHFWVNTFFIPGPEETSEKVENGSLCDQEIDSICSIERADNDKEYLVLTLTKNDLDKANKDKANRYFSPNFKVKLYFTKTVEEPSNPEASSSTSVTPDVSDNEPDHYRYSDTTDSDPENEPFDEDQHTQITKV
# Sequence of rat Acetylcholinesterase (AChE), Ache (gene 83817) (P37136 whole entry, looked up): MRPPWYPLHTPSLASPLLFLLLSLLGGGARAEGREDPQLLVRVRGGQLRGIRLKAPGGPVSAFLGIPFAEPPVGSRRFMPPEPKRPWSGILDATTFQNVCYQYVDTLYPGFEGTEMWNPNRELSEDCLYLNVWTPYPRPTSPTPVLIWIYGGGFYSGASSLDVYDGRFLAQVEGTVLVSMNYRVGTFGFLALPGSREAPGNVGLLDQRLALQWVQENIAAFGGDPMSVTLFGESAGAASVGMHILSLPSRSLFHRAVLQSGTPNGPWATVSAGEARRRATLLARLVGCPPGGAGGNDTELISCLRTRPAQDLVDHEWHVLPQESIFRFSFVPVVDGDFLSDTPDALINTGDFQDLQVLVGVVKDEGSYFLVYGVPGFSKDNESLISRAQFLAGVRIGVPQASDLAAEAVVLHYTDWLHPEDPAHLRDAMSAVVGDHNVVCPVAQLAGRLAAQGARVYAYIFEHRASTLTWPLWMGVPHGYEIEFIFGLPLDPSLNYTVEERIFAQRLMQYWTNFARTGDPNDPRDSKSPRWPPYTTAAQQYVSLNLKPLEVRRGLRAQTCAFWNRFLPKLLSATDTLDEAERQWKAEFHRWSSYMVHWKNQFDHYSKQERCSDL
# Sequence of Norway rat Vesicular Monoamine Transporter (VMAT2), neurotransmitter transporter, Slc18a2 (gene 25549) (Q01827 whole entry, looked up): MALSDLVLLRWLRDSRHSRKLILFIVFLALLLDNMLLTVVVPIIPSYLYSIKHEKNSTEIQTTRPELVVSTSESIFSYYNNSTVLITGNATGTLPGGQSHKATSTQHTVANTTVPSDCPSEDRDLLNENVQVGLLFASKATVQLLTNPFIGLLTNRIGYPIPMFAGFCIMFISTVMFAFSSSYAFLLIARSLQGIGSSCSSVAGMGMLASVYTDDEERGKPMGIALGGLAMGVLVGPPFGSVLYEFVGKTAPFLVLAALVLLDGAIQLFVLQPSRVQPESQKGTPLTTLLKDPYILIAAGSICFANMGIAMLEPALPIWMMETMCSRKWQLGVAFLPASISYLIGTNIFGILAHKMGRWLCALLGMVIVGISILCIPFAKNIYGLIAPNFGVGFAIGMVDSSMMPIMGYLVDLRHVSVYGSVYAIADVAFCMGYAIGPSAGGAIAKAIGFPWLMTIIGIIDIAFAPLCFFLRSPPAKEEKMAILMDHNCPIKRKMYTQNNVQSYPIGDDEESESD
# Sequence of human Protein Tyrosine Phosphatase Receptor Type C (PTPRC), PTPRC (gene 5788) (P08575 whole entry, looked up): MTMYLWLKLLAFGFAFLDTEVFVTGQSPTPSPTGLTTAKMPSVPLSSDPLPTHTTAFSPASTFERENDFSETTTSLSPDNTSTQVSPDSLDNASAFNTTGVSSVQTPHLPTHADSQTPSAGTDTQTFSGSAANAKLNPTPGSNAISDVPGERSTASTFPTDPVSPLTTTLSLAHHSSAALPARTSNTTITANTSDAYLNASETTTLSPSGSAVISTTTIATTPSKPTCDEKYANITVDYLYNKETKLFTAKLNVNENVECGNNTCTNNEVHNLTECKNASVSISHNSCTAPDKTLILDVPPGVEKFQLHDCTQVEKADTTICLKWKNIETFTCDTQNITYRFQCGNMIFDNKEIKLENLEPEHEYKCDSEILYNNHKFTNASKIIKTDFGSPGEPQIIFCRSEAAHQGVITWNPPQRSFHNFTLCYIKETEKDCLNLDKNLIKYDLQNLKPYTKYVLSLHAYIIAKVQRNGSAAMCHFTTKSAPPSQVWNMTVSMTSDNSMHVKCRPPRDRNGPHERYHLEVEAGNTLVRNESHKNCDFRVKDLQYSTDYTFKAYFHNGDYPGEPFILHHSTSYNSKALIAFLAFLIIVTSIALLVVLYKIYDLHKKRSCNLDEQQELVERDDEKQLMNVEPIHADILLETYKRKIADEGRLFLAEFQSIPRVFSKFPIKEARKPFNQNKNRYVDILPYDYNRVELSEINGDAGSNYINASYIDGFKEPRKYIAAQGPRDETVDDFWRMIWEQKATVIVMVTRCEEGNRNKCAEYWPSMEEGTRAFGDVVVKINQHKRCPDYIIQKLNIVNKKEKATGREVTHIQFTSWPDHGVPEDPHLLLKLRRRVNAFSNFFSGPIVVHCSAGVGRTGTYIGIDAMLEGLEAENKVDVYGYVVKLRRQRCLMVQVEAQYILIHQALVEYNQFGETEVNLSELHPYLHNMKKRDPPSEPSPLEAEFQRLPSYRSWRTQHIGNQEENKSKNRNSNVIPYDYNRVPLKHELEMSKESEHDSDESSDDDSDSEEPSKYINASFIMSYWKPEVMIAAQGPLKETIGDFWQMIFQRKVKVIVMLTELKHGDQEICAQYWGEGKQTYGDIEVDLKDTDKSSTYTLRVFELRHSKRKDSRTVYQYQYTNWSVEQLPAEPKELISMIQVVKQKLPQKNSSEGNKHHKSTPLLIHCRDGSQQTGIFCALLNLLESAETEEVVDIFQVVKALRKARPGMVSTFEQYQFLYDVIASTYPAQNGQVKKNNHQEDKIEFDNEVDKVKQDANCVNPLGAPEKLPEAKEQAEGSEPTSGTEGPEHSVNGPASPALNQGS
# Sequence of rat Neurotensin Receptor (NTS), Ntsr1 (gene 366274) (P20789 whole entry, looked up): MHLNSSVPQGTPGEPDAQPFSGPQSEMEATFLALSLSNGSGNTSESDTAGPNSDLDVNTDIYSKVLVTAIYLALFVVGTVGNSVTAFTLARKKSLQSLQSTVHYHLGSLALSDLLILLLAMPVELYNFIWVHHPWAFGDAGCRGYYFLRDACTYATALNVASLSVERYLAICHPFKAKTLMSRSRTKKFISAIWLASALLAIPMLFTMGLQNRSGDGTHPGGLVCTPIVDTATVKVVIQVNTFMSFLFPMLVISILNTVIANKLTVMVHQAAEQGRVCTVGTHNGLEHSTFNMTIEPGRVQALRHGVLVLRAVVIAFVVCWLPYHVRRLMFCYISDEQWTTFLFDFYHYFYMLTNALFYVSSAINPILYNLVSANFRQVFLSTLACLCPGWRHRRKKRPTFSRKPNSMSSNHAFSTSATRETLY
structure (smiles),measurement,setting,value
C1CCC(SSC2CCCCC2)CC1,outcome,[1],inactive
Cc1cn([C@H]2C[C@H](N=[N+]=[N-])[C@@H](CO)O2)c(=O)[nH]c1=O,outcome,[2],inactive
OCCC(F)(F)C(F)(F)C(F)(F)C(F)(F)C(F)(F)C(F)(F)F,outcome,[3],inactive
Cc1[nH]cnc1C[C@H]1CCc2c(C)c3ccccc3n2C1=O,AC50,[3],0.755 µM (active)
CC(=O)CC(c1ccccc1)c1c(O)c2ccccc2oc1=O (stereo not given),outcome,[4],inactive
C[C@]12C[C@H](O)[C@H]3[C@@H](CCC4=CC(=O)CC[C@@]43C)[C@@H]1CC[C@@H]2C(=O)CO,outcome,[5],inactive
CCCCc1oc2ccccc2c1C(=O)c1cc(I)c(OCCN(CC)CC)c(I)c1,outcome,[6],inactive
same,AC50,[7],18.9 µM (active)
CC1(C)CC(N=C=O)CC(C)(CN=C=O)C1 (stereo not given),outcome,[8],inactive
CC/C(=C\C(=N/O)C(N)=O)C(C)[N+](=O)[O-] (stereo not given),AC50,[8],37.8 µM (active)
same,outcome,[9],inactive
O=c1c(O)c(-c2ccc(O)c(O)c2)oc2cc(O)cc(O)c12,AC50,[7],9.38 µM (active)
C#CC(O)CCC (stereo not given),AC50,[10],25 µM (active)
same,outcome,[7],inactive
O=C1OC2(c3cc(Br)c(O)c(Br)c3Oc3c2cc(Br)c(O)c3Br)c2c(Cl)c(Cl)c(Cl)c(Cl)c21,AC50,[10],0.851 µM (active)
same,AC50,[6],2.75 µM (active)
CCCCCCCCc1ccc(Nc2ccc(CCCCCCCC)cc2)cc1,outcome,[10],inactive
C[C@@H]1C[C@H]2[C@@H]3CCC4=CC(=O)C=C[C@]4(C)[C@@]3(F)[C@@H](O)C[C@]2(C)[C@@]1(O)C(=O)COP(=O)(O)O,AC50,[5],15.3 µM (active)
same,outcome,[11],inactive
same,outcome,[9],inactive
OC[C@H]1O[C@@H]2O[C@H]3[C@H](O)[C@@H](O)[C@@H](O[C@H]4[C@H](O)[C@@H](O)[C@@H](O[C@H]5[C@H](O)[C@@H](O)[C@@H](O[C@H]6[C@H](O)[C@@H](O)[C@@H](O[C@H]7[C@H](O)[C@@H](O)[C@@H](O[C@H]1[C@H](O)[C@H]2O)O[C@@H]7CO)O[C@@H]6CO)O[C@@H]5CO)O[C@@H]4CO)O[C@@H]3CO,outcome,[12],inactive
CCOC(=O)NCCOc1ccc(Oc2ccccc2)cc1,outcome,[12],inactive
CCCCc1nc2cccnc2n1Cc1ccc(-c2ccccc2-c2nnn[nH]2)cc1,outcome,[5],inactive
CCCCC(CC)CN1C(=O)C2C3C=CC(C3)C2C1=O (stereo not given),outcome,[11],inactive
same,outcome,[8],inactive
same,outcome,[13],inactive
same,AC50,[14],174 µM (active)
CCCCCCCC=O,outcome,[6],inactive
CCCCCCCCCC,outcome,[10],inactive
same,outcome,[6],inactive
same,outcome,[7],inactive
same,outcome,[9],inactive
same,outcome,[15],inactive
c1ccc2ncccc2c1,outcome,[11],inactive
same,outcome,[8],inactive
OC12N=C(c3ccccc3)SC1Cc1cc(Cl)ccc12 (stereo not given),AC50,[5],21.3 µM (active)
CCCCCCC(=O)OCC,outcome,[5],inactive
COCC(C)OCC(C)O (stereo not given),outcome,[10],inactive
same,outcome,[16],inactive
COc1nc(C)nc(NC(=O)NS(=O)(=O)c2ccccc2OCCCl)n1,outcome,[12],inactive
same,outcome,[17],inactive
same,outcome,[13],inactive
Nc1ccc(Nc2ccccc2)cc1,AC50,[5],19.1 µM (active)
same,AC50,[8],10.4 µM (active)
same,AC50,[3],8.65 µM (active)
